About 83,000 compounds went through this panel and 20% of them were active in at least one assay; those are over-represented in the sample as a whole.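 Results are percent growth after 48 hours of single-concentration exposure. 100 means growth as in untreated cells, lower positive values show inhibition; negative values down to -100 show cell death.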 Calls of active or inactive are those of the source. How the source made its calls: active means growth percent below 10; inactive means the rest.
Assays:
Assay in all cases: NCI-60 one-dose screen, 48 h (100 = growth as untreated, 0 = no growth, -100 = all killed)
Conditions in all cases: 10 µM unless noted
DU-145 prostate = tested on: DU-145 prostate
K-562 leukemia = tested on: K-562 leukemia
MALME-3M melanoma = tested on: MALME-3M melanoma
MDA-MB-231 breast = tested on: MDA-MB-231 breast
RXF 393 renal = tested on: RXF 393 renal
SF-268 CNS = tested on: SF-268 CNS
SF-295 CNS = tested on: SF-295 CNS
SF-539 CNS = tested on: SF-539 CNS
UACC-257 melanoma = tested on: UACC-257 melanoma
M14 melanoma = tested on: M14 melanoma
HCT-15 colon = tested on: HCT-15 colon
HT29 colon = tested on: HT29 colon
SNB-75 CNS = tested on: SNB-75 CNS
SNB-19 CNS = tested on: SNB-19 CNS
U251 CNS = tested on: U251 CNS
PC-3 prostate = tested on: PC-3 prostate
SK-MEL-5 melanoma = tested on: SK-MEL-5 melanoma
UACC-62 melanoma = tested on: UACC-62 melanoma
LOX IMVI melanoma = tested on: LOX IMVI melanoma
SK-MEL-28 melanoma = tested on: SK-MEL-28 melanoma

Measured: growth

CC(C)(C)OC(=O)N1C=C/C(=C\Cn2cc(-c3ccccc3)nn2)CC1
inactive: DU-145 prostate 88.2% | K-562 leukemia 41.4% | MALME-3M melanoma 65.7% | MDA-MB-231 breast 75.9% | RXF 393 renal 91.8% | SF-268 CNS 81% | SF-295 CNS 61% | SF-539 CNS 79.5% | UACC-257 melanoma 66% | M14 melanoma 56.5% | HCT-15 colon 86.9% | HT29 colon 99.1% | SNB-75 CNS 78.8% | SNB-19 CNS 73.1% | U251 CNS 91.8% | PC-3 prostate 82.7% | SK-MEL-5 melanoma 36.7% | UACC-62 melanoma 65.6% | LOX IMVI melanoma 76.9% | SK-MEL-28 melanoma 72.7%

COc1ncnc2c(-c3ccccc3)cn(COCc3ccccc3)c12
active: SK-MEL-5 melanoma 5.61%
inactive: DU-145 prostate 86.6% | K-562 leukemia 29.5% | MALME-3M melanoma 51.9% | MDA-MB-231 breast 56.9% | RXF 393 renal 70.3% | SF-268 CNS 74.4% | SF-295 CNS 52.6% | SF-539 CNS 84.1% | UACC-257 melanoma 40% | M14 melanoma 44.1% | HCT-15 colon 42.6% | HT29 colon 47.8% | SNB-75 CNS 99.8% | SNB-19 CNS 78% | U251 CNS 60.1% | PC-3 prostate 25.2% | UACC-62 melanoma 40.4% | LOX IMVI melanoma 56% | SK-MEL-28 melanoma 77.9%

CCCCCn1sc(=O)n(Cc2ccc(CNC(=O)OCc3ccc4cccc(O)c4n3)cc2)c1=O
active: DU-145 prostate -15% | K-562 leukemia 3.39% | MALME-3M melanoma -77.7% | MDA-MB-231 breast -62.5% | RXF 393 renal -76.8% | SF-539 CNS -69.6% | UACC-257 melanoma 0.0301% | M14 melanoma -64.7% | HCT-15 colon -20.5% | HT29 colon -49.2% | SNB-75 CNS -4.62% | PC-3 prostate 3.68% | SK-MEL-5 melanoma -44.7% | UACC-62 melanoma -64.2% | LOX IMVI melanoma -91.5% | SK-MEL-28 melanoma -35%
inactive: SF-268 CNS 27.6% | SF-295 CNS 31.1% | SNB-19 CNS 37% | U251 CNS 20.1%

COc1ccc(C2=C(c3cn(C)c4ccccc34)C(=O)OC2)cc1OC
inactive: DU-145 prostate 48.7% | K-562 leukemia 18% | MALME-3M melanoma 35.4% | MDA-MB-231 breast 49.8% | SF-268 CNS 52.1% | SF-295 CNS 23% | UACC-257 melanoma 79.7% | M14 melanoma 50% | HCT-15 colon 23.7% | SNB-19 CNS 38.3% | U251 CNS 35.1% | PC-3 prostate 21.3% | SK-MEL-5 melanoma 16.4% | UACC-62 melanoma 26.8% | LOX IMVI melanoma 49.6% | SK-MEL-28 melanoma 69.9%
active: RXF 393 renal -7.01% | SF-539 CNS -12.2% | HT29 colon 6.9% | SNB-75 CNS -29.3%

C[C@@H]1C[C@H]2C(=O)O[C@@H](C)[C@H](NC(=O)[C@H](Cc3cc(F)cc(F)c3)NC(=O)Nc3ccc(C4CC4)cc3F)C(=O)N3CCC[C@H]3C(=O)N3CCCC[C@H]3C(=O)N[C@@H](C)C(=O)N2C1
active: MDA-MB-231 breast -14.4% | RXF 393 renal -1.09% | SF-295 CNS -1.67% | UACC-257 melanoma 6.5% | HCT-15 colon 6.12% | SNB-75 CNS 6.49% | SK-MEL-5 melanoma -47.6% | UACC-62 melanoma 3.87%
inactive: DU-145 prostate 21.8% | K-562 leukemia 17.5% | MALME-3M melanoma 18.5% | SF-268 CNS 22.5% | SF-539 CNS 24.7% | M14 melanoma 10.7% | HT29 colon 10.5% | SNB-19 CNS 15.8% | U251 CNS 20.3% | PC-3 prostate 12% | LOX IMVI melanoma 19.2% | SK-MEL-28 melanoma 18.3%

C=C(C)[C@@H]1CC[C@]2(C(=O)NCCNCCNC(=O)OC(C)(C)C)CC[C@]3(C)[C@H](CC[C@@H]4[C@@]5(C)CCC(=O)C(C)(C)[C@@H]5CC[C@]43C)[C@@H]12
active: MDA-MB-231 breast -33.8% [100 µM] | SK-MEL-5 melanoma -8.44% [100 µM]
inactive: DU-145 prostate 53.5% [100 µM] | K-562 leukemia 38.1% [100 µM] | MALME-3M melanoma 64.3% [100 µM] | RXF 393 renal 35.9% [100 µM] | SF-268 CNS 49.8% [100 µM] | SF-295 CNS 32% [100 µM] | SF-539 CNS 50.1% [100 µM] | UACC-257 melanoma 36.9% [100 µM] | M14 melanoma 54.1% [100 µM] | HCT-15 colon 50.4% [100 µM] | HT29 colon 23.7% [100 µM] | SNB-75 CNS 23.9% [100 µM] | SNB-19 CNS 47.8% [100 µM] | U251 CNS 27.9% [100 µM] | PC-3 prostate 19.1% [100 µM] | UACC-62 melanoma 48.2% [100 µM] | LOX IMVI melanoma 39.6% [100 µM] | SK-MEL-28 melanoma 56.3% [100 µM]

C=C(CC(=O)OC)C(C)=O
inactive: DU-145 prostate 107% | K-562 leukemia 106% | MALME-3M melanoma 128% | MDA-MB-231 breast 94.8% | RXF 393 renal 112% | SF-268 CNS 106% | SF-295 CNS 106% | SF-539 CNS 120% | UACC-257 melanoma 118% | M14 melanoma 119% | HCT-15 colon 117% | HT29 colon 119% | SNB-75 CNS 110% | SNB-19 CNS 103% | U251 CNS 116% | PC-3 prostate 109% | SK-MEL-5 melanoma 107% | UACC-62 melanoma 95.4% | LOX IMVI melanoma 110% | SK-MEL-28 melanoma 118%

CC(=O)Nc1ccc2nc3ccc(NC(C)=O)cc3[n+](-c3ccccc3)c2c1
inactive: DU-145 prostate 117% | K-562 leukemia 57.1% | MALME-3M melanoma 115% | MDA-MB-231 breast 66.3% | RXF 393 renal 101% | SF-268 CNS 97.5% | SF-295 CNS 121% | SF-539 CNS 89.3% | UACC-257 melanoma 94.5% | M14 melanoma 107% | HCT-15 colon 104% | HT29 colon 115% | SNB-75 CNS 82.2% | SNB-19 CNS 94.2% | U251 CNS 109% | PC-3 prostate 104% | SK-MEL-5 melanoma 96.3% | UACC-62 melanoma 103% | LOX IMVI melanoma 96.8% | SK-MEL-28 melanoma 166%

COc1cc(Cl)cc(-c2nn(C(=O)NS(=O)(=O)c3ccccc3)cc2-c2ccncc2)c1
active: SNB-75 CNS 3.59%
inactive: DU-145 prostate 82.5% | K-562 leukemia 86.3% | MALME-3M melanoma 96.4% | MDA-MB-231 breast 62.6% | RXF 393 renal 79.2% | SF-268 CNS 81.1% | SF-295 CNS 97.9% | SF-539 CNS 48.2% | UACC-257 melanoma 110% | M14 melanoma 86.4% | HCT-15 colon 111% | HT29 colon 41.1% | SNB-19 CNS 105% | U251 CNS 81.5% | PC-3 prostate 91.4% | SK-MEL-5 melanoma 93.3% | UACC-62 melanoma 82.7% | LOX IMVI melanoma 59.1% | SK-MEL-28 melanoma 98.7%

CCCCCCCCCN(CCCCCCCCC)C(C)C(=O)c1ccc2cc(Br)c3ccccc3c2c1 (stereo not given)
inactive: DU-145 prostate 88.6% | K-562 leukemia 39.2% | MALME-3M melanoma 118% | MDA-MB-231 breast 68.9% | RXF 393 renal 99.4% | SF-268 CNS 87.1% | SF-295 CNS 100% | SF-539 CNS 81.2% | UACC-257 melanoma 98.7% | M14 melanoma 55.7% | HCT-15 colon 47.1% | HT29 colon 30.1% | SNB-75 CNS 84.5% | SNB-19 CNS 92% | U251 CNS 70.9% | PC-3 prostate 75.2% | SK-MEL-5 melanoma 88.5% | UACC-62 melanoma 92.8% | LOX IMVI melanoma 63.9% | SK-MEL-28 melanoma 109%

Source: PubChem BioAssay (NCI)
